Screening results (PubChem BioAssay)
VCAM1 pot: enhances TNF alpha induced VCAM1 expression in HUVEC; HUVEC TNFa-stimulated VCAM-1 immunofluorescence, high-content imaging; scaled per plate to unstimulated/TNFa-only wells; activation, % at 2 µM; 93,000 tested, 0.19% active; AID 808;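 active = activation above the screen mean plus 3 SD, with well images confirming the hit on visual review, cut at about 28% in these data, passing the limit was not always enough; inconclusive = activation above that limit but images do not confirm it; inactive = activation not above that limit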;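 note: signal is the number of cytoplasmic VCAM-1 stained grains per positive cell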
VCAM1 pot conf: potentiators of TNFa-induced VCAM1 expression, confirmation, imaging, HUVEC, triplicate retest; shares compounds with VCAM1 pot; activation, % at 2 µM; 230 tested, under 10 active; HUVEC TNFa-stimulated VCAM-1 immunofluorescence imaging;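 active = activation above 30% in triplicate retests at 2 µM, then confirmed by visual review of the well images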
Large screens that a line does not name were inactive (follow-up assays come after a bar, where shown). Many of the other results were omitted from the sample, so hits are more common in it than they were.

O=C(CC(=O)NN=C1CCCC1)NCCc1ccccc1	none
CCCCC1CC1C(=O)Nc1ncc2c(n1)CC(C)(C)CC2=O (configuration not stated)	none
Cc1ccc(OCCNS(=O)(=O)c2cccs2)cc1	none
COc1ccc(N/C(=N\c2nc(C)cc(C)n2)NC(=O)C(C)C)cc1OC	none
O=C(Cn1cnc2ccccc2c1=O)N1CCN(Cc2ccccc2)CC1	none
O=C1CC(N2CCN(Cc3ccc4c(c3)OCO4)CC2)C(=O)N1c1ccccc1 (configuration not stated)	none
CCNc1nc(NCC)nc(N2CC(=O)N(CC(=O)OCC)C2=N)n1	none
CCOc1ccc(C=O)cc1CN1CCCCC1	none
O=C(CSc1nnc(-c2cccs2)n1-c1ccccc1)N1CCc2ccccc21	none
CCOC(=O)c1cnc2c(-c3ccccc3)cnn2c1N	VCAM1 pot inconclusive | VCAM1 pot conf inactive
CCOC(=O)C1=C(c2ccccc2)Nc2nc(C)nn2C1c1cccc(OC)c1OC (configuration not stated)	none
CC1CCC2(CC1)N=C(N)Nc1nc3ccccc3n12 (configuration not stated)	none
Fc1ccc(CSc2ncnc3sc4c(c23)CCCC4)cc1	none
CC(C)Oc1ccc(C(=O)NCc2ccco2)cc1	none
COc1ccc2c(c1)c1c(n2C(C)=O)C(OC(C)=O)=NCC1	none
COC(=O)c1nn(-c2ccc(Cl)cc2)c(=O)cc1Sc1ccccn1	none
CC1N(O)C(C)(C)C(c2ccccc2)=[N+]1[O-] (configuration not stated)	none
CCN1C(=O)C2C(C1=O)N1C(c3ccccc3)C3C(=O)N(CC)C(=O)C3N1C2c1ccccc1 (configuration not stated)	none
O=C(Nc1ccc(Cl)cn1)C1CCCN1S(=O)(=O)c1cccc2ccccc12 (configuration not stated)	VCAM1 pot 31 | VCAM1 pot conf inactive
Cc1ccc(S(=O)(=O)Cc2ccc(C(=O)O)o2)cc1	none
CCOC(=O)Nc1ccc2c(c1)OCO2	none
O=S(=O)(c1ccc2c(c1)nc(COc1ccc(Cl)cc1)n2CC1CCCO1)N1CCOCC1 (configuration not stated)	none
O=C(C1CCN(S(=O)(=O)N2CCOCC2)CC1)N1CCOCC1	none
Cc1ccccc1CSc1nncn1N	none
COC(=O)Cn1cc(C(=O)C2CC2)c2ccccc21	VCAM1 pot 54 | VCAM1 pot conf inactive
O=C(COc1ccccc1)n1nc(-c2ccc(Cl)cc2)nc1NCc1ccco1	none
C/C=C(\C)CN1CCN(c2ccc(C)cc2)CC1	none
Cc1cc(C)n(C(=O)COc2ccc(Cl)cc2Cl)n1	VCAM1 pot 43.3 | VCAM1 pot conf inactive
COc1ccc(C(=O)Nc2nc3ccccc3[nH]2)cc1OC	none
COCCn1c(=S)[nH]c2ncccc2c1=O	VCAM1 pot inconclusive | VCAM1 pot conf inactive
CCOc1ccc(-c2nnn(CC(=O)c3ccc4c(c3)OCCO4)n2)cc1	VCAM1 pot 84.5 | VCAM1 pot conf inactive
Cc1ccc(OCC(=O)NCc2ccco2)cc1C	none
Cc1cccc(OCCCCCn2ccnc2)c1	none
CCCn1c(NC(=O)C2COc3ccccc3O2)nc2ccccc21 (configuration not stated)	none
CCN(Cc1ccccc1)C(=O)Cn1c(=O)n(CC(=O)NCc2ccco2)c(=O)c2sccc21	none
CCCCC(=O)Nc1ccccc1C(=O)N1CCOCC1	none
CC(C)(C)S(=O)c1cccs1 (configuration not stated)	none
CCNc1ccc(Br)cc(C(=O)/C=C/c2ccc(Cl)cc2Cl)c1=O	none
CC(NC(=O)c1ccco1)C(c1cccs1)N1CCOCC1 (configuration not stated)	none
CC(NC(=O)C1CCCN(C(=O)N(C)C)C1)c1ccccc1 (configuration not stated)	VCAM1 pot 66 | VCAM1 pot conf inactive
O=c1c(C=Nc2ccc(Cl)cc2)c[nH]n1-c1cccc(Cl)n1	none
COc1ccc(CCN2C(=O)C(O)=C(C(=O)c3ccco3)C2c2cccs2)cc1OC (configuration not stated)	none
CC1CCc2c(sc3ncnc(N4CCN(S(=O)(=O)c5cccc6nonc56)CC4)c23)C1 (configuration not stated)	none
COCCOC(=O)C1=C(C)OC(N)=C(C#N)C1c1ccc2c(c1)OCO2 (configuration not stated)	VCAM1 pot inconclusive | VCAM1 pot conf inactive
Cc1nc2ccccc2n1CCCOc1ccccc1	none
CCOC(=O)c1nnn(CC(=O)N2N=C(c3ccccc3)CC2c2ccccc2)c1C(=O)OCC (configuration not stated)	none
O=C(CN1CCOCC1)Nc1ccc(OCc2ccccc2)cc1	none
CCOC(=O)C1CCCN(Cc2sccc2C)C1 (configuration not stated)	none
Cc1nn(-c2ccc3nnc(Br)n3n2)c(C)c1Br	none
CC1CN(C(NC(=O)C(C)(C)C)C(Cl)(Cl)Cl)CC(C)O1 (configuration not stated)	none
CCn1cc(Br)c(C(=O)N2CCN(c3ccccc3)CC2)n1	none
CCOC(=O)c1ccc(NC(=O)Cn2nnc(-c3ccccc3)n2)cc1	none
O=C(NC12CC3CC(CC(C3)C1)C2)c1cncc(O)c1	none
O=S(=O)(NCc1ccco1)c1ccc(S(=O)(=O)N2CCCCC2)cc1	none
O=C(NCc1ccccc1)c1ccc(C(=O)N(C2CCCCC2)C2CCCCC2)cc1	none
CC(=O)NC(Cc1ccccc1)C(=O)N1CCN(C(=O)c2cccs2)CC1 (configuration not stated)	none
c1ccc(COc2ccc(OCCCCN3CCCCC3)cc2)cc1	VCAM1 pot 38 | VCAM1 pot conf inactive
O=C(NC1CCCc2ccccc21)c1cncc(Br)c1 (configuration not stated)	none
CC1=C(C)/C(=N/OC(=O)c2cccc([N+](=O)[O-])c2)C=CC1=O	none
CCOC(=O)N1CCN(C(=O)C2CCC(CNS(=O)(=O)c3ccccc3)CC2)CC1 (configuration not stated)	none
CCN1C(=O)/C(=C/c2cn(C)nc2C)SC1=S	VCAM1 pot 53 | VCAM1 pot conf inactive
CCOc1ccc(S(=O)(=O)NCCC(=O)NCc2ccco2)cc1	none
O=S(=O)(CCc1nc2ccccc2s1)c1ccc2ccccc2c1	none
O=C(Cn1nnc(-c2ccc(S(=O)(=O)N3CCCC3)cc2)n1)NCC1CCCO1 (configuration not stated)	none
CSC1=NCCN1C(=O)COc1ccc2ccccc2c1	VCAM1 pot 30 | VCAM1 pot conf inactive
O=C(NCc1ccco1)c1ccc(CS(=O)(=O)Cc2ccc(Cl)cc2)o1	none
CCOC(=O)CSc1nnc(CNC(=O)c2ccc(OC)cc2OC)n1-c1ccc(OC)cc1	none
CCc1ccc(OCC(=O)NCc2ccco2)c(Br)c1	none
COC(=O)C(C)Oc1ccc2c3c(c(=O)oc2c1)CCCCC3 (configuration not stated)	none
CCCCCn1c(CCC(=O)Oc2ccccc2OC)nc2c1c(=O)[nH]c(=O)n2CCCC	none
COc1ccc(C(=O)/C(C)=N/O)cc1OC	none
COc1cccc(C2CC(=O)NC3=C2C(=O)CCC3)c1 (configuration not stated)	none
CCOc1ccc(-c2nnc3sc(COc4ccc(C)cc4)nn23)cc1	VCAM1 pot 40 | VCAM1 pot conf inactive
CC(=NCCCNC1CCCCC1)C1=C(O)CC(C)(C)CC1=O	VCAM1 pot inconclusive | VCAM1 pot conf inactive
Cc1cc(C)nc(N(C#N)CN2C(=O)c3ccccc3S2(=O)=O)n1	none
CC(=O)c1cccc(N(CC(=O)O)S(C)(=O)=O)c1	none
Cc1cc2nc(-c3ccc(NC(=O)C(C)C)cc3)oc2cc1C	VCAM1 pot 58 | VCAM1 pot conf inactive
CCn1c(CNC(=O)C(C)(C)C)nc2ccccc21	none
COc1ccc(NC2CC(=O)NC2=O)cc1 (configuration not stated)	none
CC(Oc1ccc(Cl)cc1Cl)C(=O)Nc1ccc2oc(-c3ccncc3)nc2c1 (configuration not stated)	none
O=C(O)c1cn(-c2ccccc2)nc1-c1ccncc1	none
CCOc1ccc(/C(O)=C2/C(=O)C(=O)N(c3nc(C)c(C)s3)C2c2ccco2)cc1 (configuration not stated)	none
CCOC(=O)Cc1csc(NC(=O)c2cccnc2)n1	none
